Our source for the Potency and outcome values is PubChem BioAssay (Tox21).

Several values for one entry are separate records, joined by “and”; a condition that tells them apart may be missing. Equal entries are not always repeated. Results filed as inconclusive are left out. Activity calls are given as the source filed them. Unless noted, calls follow the shape of the dose curve; as a rule, active = well fitted curve in the direction sought with a large enough effect in the repeat runs; inconclusive = weak or mixed curves; inactive = no such curve, though single readings can be large; an effect the other way counts as inactive or inconclusive.

Assay [1] is described as follows: qHTS assay to identify small molecule antagonists of the androgen receptor (AR) signaling pathway using the MDA cell line in the presence of 0.5 nM R1881 - cell viability counter screen (AID 1259242). Also: nearly all actives have a fitted effect of over 45% in size. Also: potency is read from the fitted curve at half-maximal effect. In outline: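 Cells seeded at 3,000/well and allowed 5 hr at 37C, 0% CO2 before compound transfer and R1881 (0.5 nM final) addition; 16 hr later, live-cell protease fluorescence indicated cytotoxicity.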
(In qHTS, concentration-response curves come from the screen itself.)

The target of assay [2] is Androgen receptor (Homo sapiens) (UniProt P10275). Put plainly: qHTS assay to identify small molecule antagonists of the androgen receptor (AR) signaling pathway using the MDA cell line in the presence of 0.5 nM R1881 (AID 1259243). Also: nearly all actives have a fitted effect of over 50% in size. Also: potency is read from the fitted curve at half-maximal effect. In outline: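 Luminescence from an AR/GR-responsive MMTV-luciferase construct in MDA-kb2 breast carcinoma cells, read 30 min after ONE-Glo, following 16 hr co-treatment with compounds and 0.5 nM R1881.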

A short description of assay [3]: qHTS assay to identify small molecule HDAC inhibitors (AID 1259364).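 Also: wild-type HCT-116 cells with endogenous class I/II HDAC activity; top concentration of the series differs between compounds; nearly all actives have a fitted effect of over 45% in size.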 In a few lines:
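HCT-116 wt cells, 1,500/well, overnight attach. Compounds (DMSO) 2 h, 37 °C. HDAC-Glo I/II, 30 min RT. Luminescence.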

A short description of assay [4]: qHTS assay to identify small molecule HDAC inhibitors - cell viability counter screen (AID 1259365). Also: nearly all actives have a fitted effect of over 50% in size. Also: potency is read from the fitted curve at half-maximal effect. In a few lines: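 Following a 2hr exposure of overnight-plated wild-type HCT-116 cells to DMSO-delivered compounds, CellTiter-Glo was added and luminescence recorded after 30min at room temperature.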
Assay [5] can be described thus: qHTS assay to identify small molecule agonists of the sonic hedgehog signaling (Shh) pathway - cell viability counter screen (AID 1259366). Also: nearly all actives have a fitted effect of over 50% in size. Also: potency is read from the fitted curve at half-maximal effect. In a few lines:
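After a 4hr attachment at 37C, NIH/3T3 cells bearing an integrated Gli1-driven luciferase reporter were dosed with compounds. Treatment lasted 24hr, with the final hour including CellTiter-Fluor for a fluorescence viability measurement.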

A short description of assay [6]: qHTS assay to identify small molecule antagonists of the sonic hedgehog signaling (Shh) pathway - cell viability counter screen (AID 1259367). Also: nearly all actives have a fitted effect of over 55% in size. Also: potency is read from the fitted curve at half-maximal effect. In outline:
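Fluorescence read-out (CellTiter-Fluor, 1 hr at 37C) taken after 23 hr compound treatment of 3T3 Gli1-Luc cells stimulated with conditioned medium. Cells were seeded at 2,000 per well and pre-incubated 4 hr.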

Assay [7] in a line: qHTS assay to identify small molecule agonists of the sonic hedgehog signaling (Shh) pathway (AID 1259368; calls by dose curve;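 also: NIH/3T3-derived 3T3Gli1-Luc cells carrying a stable Gli1-driven firefly luciferase reporter; series mostly up to about 92 µM; nearly all actives have a fitted effect of over 15% in size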). In a few lines:
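Following a 24 hr incubation with DMSO-dissolved compounds at 37 C, 5% CO2, Gli1-Luc NIH/3T3-derived cells received luciferase reagent for 30 min at room temperature prior to luminescence measurement.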

The nature of assay [8]: qHTS assay to identify small molecule antagonists of the sonic hedgehog signaling (Shh) pathway (AID 1259369; calls by dose curve; also: nearly all actives have a fitted effect of over 45% in size; also: potency is read from the fitted curve at half-maximal effect). In a few lines:
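Read-out is luminescence from a firefly luciferase gene controlled by the Gli1 response element, in 3T3Gli1-Luc cells pre-incubated 4hr then exposed to compounds and conditioned medium for 24hr.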

A short description of assay [9]: qHTS assay to identify small molecule agonists of the androgen receptor (AR) signaling pathway in the presence of an antagonist - cell viability counter screen (AID 1259379). Also: nearly all actives have a fitted effect of over 25% in size. Also: potency is read from the fitted curve at half-maximal effect. In outline:
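Each compound was tested at 15 concentrations on MDA-kb2 cells in the presence of 3.0uM nilutamide. Viability was measured by CellTiter-Fluor fluorescence after a 16 hr incubation at 37C in a CO2-free atmosphere.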

Assay [10] in a line: qHTS assay to identify small molecule agonists of the estrogen receptor beta (ER-beta) signaling pathway - cell viability counter screen (AID 1259380). Also: nearly all actives have a fitted effect of over 30% in size. Also: potency is read from the fitted curve at half-maximal effect. In a few lines:
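Compounds dissolved in DMSO were pin-transferred onto ER-beta-UAS-bla HEK293T cells that had settled 6 hr, and exposure ran 16 hr at 37C. Following the reporter read, CellTiter-Glo luminescence after 30 min at room temperature indicated cytotoxicity.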

The target in assay [11] is Androgen receptor (Homo sapiens) (UniProt P10275). Put plainly: qHTS assay to identify small molecule agonists of the androgen receptor (AR) signaling pathway in the presence of an antagonist (AID 1259381; calls by dose curve; also: nearly all actives have a fitted effect of over 15% in size). In outline:
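Plated MDA-kb2 cells (3,000/well) were pre-incubated 5hr, given nilutamide (3.0uM final) or buffer, then dosed with compounds in DMSO at 15 concentrations. Luciferase activity was quantified by luminescence after 16hr at 37C.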

Assay [12] is described as follows: qHTS assay to identify small molecule antagonists of the estrogen receptor beta (ER-beta) signaling pathway - cell viability counter screen (AID 1259382). Also: nearly all actives have a fitted effect of over 55% in size. Also: potency is read from the fitted curve at half-maximal effect. In outline:
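CellTiter-Glo ATP luminescence measured after the LiveBLAzer read in the same wells; ER-beta-UAS-bla HEK293T cells, 16 hr compound treatment with 1nM 17-beta-estradiol agonist at 37C, 5% CO2.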

The nature of assay [13]: qHTS assay to identify small molecule agonists or antagonists of the thyroid stimulating hormone receptor (TSHR) signaling pathway - wild type cell line counter screen (AID 1259384; calls by dose curve). In a few lines:
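Wild-type Hek293 cells, 800/well, 18 h at 37C, then compound with Ro20-1724 for 30 min RT. cAMP by HTRF (cAMP-d2/anti-cAMP cryptate), 1 h RT, fluorescence read. 15 concentrations, triplicates.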

Assay [14] has as its target Thyrotropin receptor (Homo sapiens) (UniProt P16473). Kind of assay: qHTS assay to identify small molecule antagonists of the thyroid stimulating hormone receptor (TSHR) signaling pathway (AID 1259385; calls by dose curve; also: nearly all actives have a fitted effect of over 20% in size). In a few lines:
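TSHR-HEK293 cells (800/well) plated 18 h, then compounds with Ro20-1724 and TSH at 1.5 ng/mL final, 30 min at room temperature. cAMP quantified by HTRF (cAMP-d2/anti-cAMP-cryptate, 1 h); 15 concentrations in triplicate.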

Assay [15] in a line: qHTS assay to identify small molecule agonists of the estrogen receptor alpha (ER-alpha) signaling pathway in the presence of an antagonist - cell viability counter screen (AID 1259386).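 Also: cells exposed to compounds for 22 h at 37 °C before the viability read; nearly all actives have a fitted effect of over 30% in size.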 Also: potency is read from the fitted curve at half-maximal effect. In a few lines: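 Using estrogen-depleted VM7Luc4E2 cells, the 15-concentration compound series was applied together with 10.0nM ICI-182,780 and incubated 22hr at 37C/5% CO2. Cell viability was then scored by CellTiter-Fluor.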

For assay [16], the target named is Estrogen receptor (Homo sapiens) (UniProt P03372). Kind of assay: qHTS assay to identify small molecule antagonists of the estrogen receptor alpha (ER-alpha) signaling pathway using the BG1 cell line in the presence of 0.1 nM 17-beta-estradiol (AID 1259244). Also: nearly all actives have a fitted effect of over 50% in size. Also: potency is read from the fitted curve at half-maximal effect. In outline:
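Luciferase signal from VM7Luc4E2 ERE-reporter cells, co-dosed with test compound and 0.1 nM final 17beta-estradiol for 22 h, read with ONE-Glo.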

Assay [17] has the same target. Put plainly: qHTS assay to identify small molecule agonists of the estrogen receptor alpha (ER-alpha) signaling pathway in the presence of an antagonist (AID 1259383; calls by dose curve; also: top concentration of the series differs between compounds; nearly all actives have a fitted effect of over 15% in size). In a few lines:
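Luminescent ERE-luciferase reporter, VM7Luc4E2 cells (endogenous ER-alpha); 10.0nM ICI-182,780 final; 15-point compound titration; 22hr at 37C; ONE-Glo, 30min RT.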

Assay [18] in a line: qHTS assay to identify small molecule phospholipidosis (PLD) inducers (AID 1259344; active = well fitted curve in the direction sought with a large enough effect; an effect the other way counts as inactive or inconclusive). In outline:
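Read-out is LipidTOX Red fluorescence (ex 595/em 615) imaged in HepG2 cells after 24 h compound exposure at 37 C, with Hoechst nuclear counterstain (ex 352/em 461) allowing per-cell normalisation.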

Assay [19] concerns the target Estrogen receptor beta (Homo sapiens) (UniProt Q92731). Put plainly: qHTS assay to identify small molecule agonists of the estrogen receptor beta (ER-beta) signaling pathway (AID 1259377; active = well fitted activation curve with a large enough effect in the signal ratio in the repeat runs, not every such curve was filed as active; the % refers to the signal ratio). In a few lines:
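In HEK293T cells bearing a UAS-beta-lactamase reporter under ER-beta control, DMSO-delivered compounds were incubated for 16 hr at 37C. Activity was detected as fluorescence 2 hours after LiveBLAzer B/G FRET substrate addition.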

Assay [20] shares this target. Kind of assay: qHTS assay to identify small molecule antagonists of the estrogen receptor beta (ER-beta) signaling pathway (AID 1259378; active = well fitted inhibition curve with a large enough effect in the signal ratio in the repeat runs, not every such curve was filed as active; the % refers to the signal ratio; also: potency is read from the fitted curve at half-maximal effect). In a few lines: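 ER-beta-UAS-bla HEK293T cells in 2% charcoal-stripped FBS medium treated with compound plus 1nM final 17-beta-estradiol for 16 hr at 37C. Beta-lactamase reporter read by FRET substrate fluorescence after 2 hours at room temperature.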

Sequence of Androgen receptor (Homo sapiens) (P10275 whole entry, looked up): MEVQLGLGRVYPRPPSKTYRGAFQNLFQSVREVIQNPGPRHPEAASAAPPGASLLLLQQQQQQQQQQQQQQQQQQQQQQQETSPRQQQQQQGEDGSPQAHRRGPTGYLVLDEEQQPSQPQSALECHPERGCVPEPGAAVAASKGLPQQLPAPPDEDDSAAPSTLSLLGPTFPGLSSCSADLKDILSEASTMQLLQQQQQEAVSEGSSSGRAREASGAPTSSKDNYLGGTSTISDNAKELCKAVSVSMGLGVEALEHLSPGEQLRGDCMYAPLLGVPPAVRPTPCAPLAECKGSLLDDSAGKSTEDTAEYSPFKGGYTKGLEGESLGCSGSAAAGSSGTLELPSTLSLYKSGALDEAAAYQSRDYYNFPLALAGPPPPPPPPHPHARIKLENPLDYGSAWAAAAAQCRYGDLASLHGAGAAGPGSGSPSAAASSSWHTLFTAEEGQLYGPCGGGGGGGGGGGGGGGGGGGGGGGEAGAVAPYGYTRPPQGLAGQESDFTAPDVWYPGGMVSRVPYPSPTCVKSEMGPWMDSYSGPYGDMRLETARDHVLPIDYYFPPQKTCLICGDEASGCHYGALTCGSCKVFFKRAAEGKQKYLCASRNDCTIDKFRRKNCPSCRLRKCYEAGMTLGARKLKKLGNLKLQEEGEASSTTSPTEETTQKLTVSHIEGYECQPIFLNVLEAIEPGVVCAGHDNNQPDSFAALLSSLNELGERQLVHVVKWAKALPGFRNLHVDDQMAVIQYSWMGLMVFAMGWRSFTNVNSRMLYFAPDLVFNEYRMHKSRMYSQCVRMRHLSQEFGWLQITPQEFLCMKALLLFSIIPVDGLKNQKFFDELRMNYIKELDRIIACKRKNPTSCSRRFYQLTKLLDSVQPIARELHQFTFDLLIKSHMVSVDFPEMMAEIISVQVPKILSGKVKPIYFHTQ
Sequence of Estrogen receptor (Homo sapiens) (P03372 whole entry, looked up): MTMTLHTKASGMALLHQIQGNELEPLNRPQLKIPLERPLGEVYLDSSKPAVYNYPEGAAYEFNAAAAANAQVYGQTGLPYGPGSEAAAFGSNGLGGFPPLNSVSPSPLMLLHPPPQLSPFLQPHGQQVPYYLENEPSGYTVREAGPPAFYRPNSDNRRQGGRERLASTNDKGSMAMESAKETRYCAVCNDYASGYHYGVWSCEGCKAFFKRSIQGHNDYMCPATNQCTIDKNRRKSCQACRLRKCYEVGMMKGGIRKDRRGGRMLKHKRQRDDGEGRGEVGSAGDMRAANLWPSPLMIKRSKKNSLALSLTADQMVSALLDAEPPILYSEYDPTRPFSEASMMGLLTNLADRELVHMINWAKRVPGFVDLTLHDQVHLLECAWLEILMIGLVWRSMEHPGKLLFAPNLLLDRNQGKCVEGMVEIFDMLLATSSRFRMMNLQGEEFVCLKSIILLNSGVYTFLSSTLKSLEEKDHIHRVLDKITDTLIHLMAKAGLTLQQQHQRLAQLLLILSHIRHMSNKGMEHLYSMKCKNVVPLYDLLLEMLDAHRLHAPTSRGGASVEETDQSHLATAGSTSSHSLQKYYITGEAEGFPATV
Sequence of Estrogen receptor beta (Homo sapiens) (Q92731 whole entry, looked up): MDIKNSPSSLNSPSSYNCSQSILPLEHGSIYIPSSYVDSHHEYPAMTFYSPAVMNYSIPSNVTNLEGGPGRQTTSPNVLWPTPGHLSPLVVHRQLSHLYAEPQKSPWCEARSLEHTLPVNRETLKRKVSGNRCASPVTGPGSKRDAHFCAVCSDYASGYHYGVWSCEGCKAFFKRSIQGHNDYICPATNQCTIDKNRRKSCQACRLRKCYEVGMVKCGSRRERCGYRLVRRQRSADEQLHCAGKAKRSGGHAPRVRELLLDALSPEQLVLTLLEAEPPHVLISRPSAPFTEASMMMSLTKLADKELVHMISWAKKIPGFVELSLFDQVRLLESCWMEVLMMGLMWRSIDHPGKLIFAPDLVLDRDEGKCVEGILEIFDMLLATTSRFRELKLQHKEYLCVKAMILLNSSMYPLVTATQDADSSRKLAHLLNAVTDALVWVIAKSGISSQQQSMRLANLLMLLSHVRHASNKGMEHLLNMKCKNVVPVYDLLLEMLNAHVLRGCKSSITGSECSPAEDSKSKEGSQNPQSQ
Sequence of Thyrotropin receptor (Homo sapiens) (P16473 whole entry, looked up): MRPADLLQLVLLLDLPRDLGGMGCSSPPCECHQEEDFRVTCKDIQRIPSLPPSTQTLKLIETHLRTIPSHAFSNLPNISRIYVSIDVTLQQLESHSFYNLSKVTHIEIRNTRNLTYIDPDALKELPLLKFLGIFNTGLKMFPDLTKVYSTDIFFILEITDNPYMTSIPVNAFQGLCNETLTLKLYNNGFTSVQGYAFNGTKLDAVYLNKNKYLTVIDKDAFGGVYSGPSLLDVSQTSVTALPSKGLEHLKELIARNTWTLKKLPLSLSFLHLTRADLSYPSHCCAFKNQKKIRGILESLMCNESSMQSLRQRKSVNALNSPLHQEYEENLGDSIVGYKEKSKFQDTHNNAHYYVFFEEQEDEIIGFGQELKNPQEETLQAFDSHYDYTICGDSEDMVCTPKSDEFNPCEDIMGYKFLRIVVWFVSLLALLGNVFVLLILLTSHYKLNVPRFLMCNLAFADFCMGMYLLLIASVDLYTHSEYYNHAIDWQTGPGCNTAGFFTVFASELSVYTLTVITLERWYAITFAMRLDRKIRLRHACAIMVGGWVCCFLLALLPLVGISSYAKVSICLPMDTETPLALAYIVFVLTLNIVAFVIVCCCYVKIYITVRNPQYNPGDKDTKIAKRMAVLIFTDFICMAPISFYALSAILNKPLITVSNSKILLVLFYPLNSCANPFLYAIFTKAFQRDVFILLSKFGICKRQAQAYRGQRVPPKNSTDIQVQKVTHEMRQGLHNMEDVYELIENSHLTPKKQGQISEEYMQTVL

As to `CCCCCCCCCCC=O`, the Potency entry in assay [1], in assay [2], in assay [3], in assay [4], in assay [5] and in assay [6] was “inactive” each time. Besides, the Potency result in [7], in assay [8], in assay [9], in assay [10], in [11] and in [12] was “inactive” throughout. Moreover, the Potency result in assay [14] and in assay [15] was “inactive” in each case. Also, the call in [13] was inactive.

As to `O=C(OCC1CO1)C1CCCCC1C(=O)OCC1CO1` (stereo not given), the Potency entry in assay [1], in assay [2], in assay [3], in assay [4], in assay [7] and in [9] was “inactive” throughout. Also, the Potency result in assay [10], in [11], in assay [12], in [14] and in assay [15] was “inactive” each time. The Potency in [5] and in assay [6] was 13.7 µM (active) each time.

`Nc1ccc(N)c2ccccc12`: the Potency was 61.1 µM (active) in [1]; 19.3 µM (active) in [2]; 12.2 µM (active) in assay [16]; 61.1 µM (active) in [5]; 61.1 µM (active) in assay [6]; 12.2 µM (active) in assay [8]. Also, the Potency is 61.1 µM (active) in [9], 24.3 µM (active) in [10], 27.3 µM (active) in assay [12] and 30.6 µM (active) in assay [15]. In addition, the Potency entry in assay [3], in assay [7], in assay [11] and in [17] was “inactive” each time. The compound was called inactive in assay [13].

As for `Cc1ccc(-n2nc(C(C)(C)C)cc2NC(=O)Nc2ccc(OCCN3CCOCC3)c3ccccc23)cc1`, the Potency result in assay [1], in assay [16], in assay [18], in [3], in [4] and in assay [5] was “inactive” throughout. Besides, the Potency entry in assay [6], in assay [7], in assay [8], in assay [19], in assay [9] and in [12] was “inactive” each time. The Potency result in assay [17] and in [14] was “inactive” in each case. In addition, the Potency in assay [20] was 26.6 µM (active); in assay [10], 7.5 µM (active). Besides, the result in assay [13] was inactive.

Consider `C=CC(=O)OCC(CO)(COC(=O)C=C)COC(=O)C=C`, for which the Potency in assay [1] is 10.9 µM (active) and 27.3 µM (active); in [2], 5.46 µM (active) and 12.2 µM (active); in assay [16], 13.7 µM (active); in assay [5] it was 4.34 µM (active) and 10.9 µM (active); in assay [6], 3.87 µM (active) and 8.63 µM (active); in assay [8], 1.54 µM (active) and 3.86 µM (active). In addition, the Potency in [9] is 19.4 µM (active) and 24.3 µM (active); in [10], 13.7 µM (active) and 19.3 µM (active); in assay [12] it was 19.4 µM (active) and 19.3 µM (active); in [15], 17.3 µM (active) and 27.3 µM (active). In addition, the Potency result in [3], in [7], in assay [11], in assay [17] and in assay [14] was “inactive” in each case. The compound was classed as inactive in assay [13].

`Oc1cc2ccccc2c2ccccc12`: the Potency in [1] is 19.3 µM (active); in assay [2], 10.9 µM (active); in [16] it was 15.4 µM (active); in assay [4] it was 24.3 µM (active); in [5] it was 4.33 µM (active); in [6] it was 6.86 µM (active). Besides, the Potency is 4.86 µM (active) in assay [8]; 13.7 µM (active) in assay [9]; 5.45 µM (active) in [10]; 7.7 µM (active) in assay [12]; 13.7 µM (active) in [15]. The Potency result in assay [7], in [11] and in [17] was “inactive” throughout.

As for `Oc1cccc(-c2c3nc(c(-c4cccc(O)c4)c4ccc([nH]4)c(-c4cccc(O)c4)c4nc(c(-c5cccc(O)c5)c5ccc2[nH]5)CC4)C=C3)c1`, the Potency in [1] is 7.5 µM (active); in assay [2] it was 29.8 µM (active); in [5], 13.3 µM (active); in assay [6], 13.3 µM (active); in assay [8] it was 16.8 µM (active); in [20], 26.6 µM (active). Moreover, the Potency in assay [9] was 8.41 µM (active); in assay [10], 8.41 µM (active); in [12] it was 21.1 µM (active); in assay [15], 10.6 µM (active). The Potency entry in assay [18], in assay [7], in assay [11] and in assay [17] was “inactive” throughout. Moreover, the compound was called inactive in [13].
